Data taken from PubChem BioAssay (Tox21).
Results filed as inconclusive are left out. A call without a number means that no potency is given here. Active and inactive are the calls of the source. Unless noted, the call rests on the fitted dose curve; in most records, active means well fitted curve in the direction sought with a large enough effect in the repeat runs; inconclusive means weak or mixed curves; inactive means no such curve, though single readings can be large; an effect the other way counts as inactive or inconclusive.

How the values were obtained:
[1] = qHTS assay to identify small molecule antagonists of the androgen receptor (AR) signaling pathway using the MDA cell line in the presence of 0.5 nM R1881 - cell viability counter screen (AID 1259242); further: nearly all actives have a fitted effect of over 45% in size
How it was run: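 Steps: plate MDA-kb2 cells, rest 5 hr at 37C without CO2; pin in compounds in DMSO; add R1881 to 0.5 nM final; incubate 16 hr; add CellTiter-Fluor, 30 min; read fluorescence.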

[2] = biological target: Estrogen receptor (Homo sapiens) (UniProt P03372); experiment: qHTS assay to identify small molecule antagonists of the estrogen receptor alpha (ER-alpha) signaling pathway using the BG1 cell line in the presence of 0.1 nM 17-beta-estradiol (AID 1259244); further: nearly all actives have a fitted effect of over 50% in size; further: potency means the concentration at half of the fitted maximal effect
Chain of Estrogen receptor (Homo sapiens) (P03372 whole entry, looked up): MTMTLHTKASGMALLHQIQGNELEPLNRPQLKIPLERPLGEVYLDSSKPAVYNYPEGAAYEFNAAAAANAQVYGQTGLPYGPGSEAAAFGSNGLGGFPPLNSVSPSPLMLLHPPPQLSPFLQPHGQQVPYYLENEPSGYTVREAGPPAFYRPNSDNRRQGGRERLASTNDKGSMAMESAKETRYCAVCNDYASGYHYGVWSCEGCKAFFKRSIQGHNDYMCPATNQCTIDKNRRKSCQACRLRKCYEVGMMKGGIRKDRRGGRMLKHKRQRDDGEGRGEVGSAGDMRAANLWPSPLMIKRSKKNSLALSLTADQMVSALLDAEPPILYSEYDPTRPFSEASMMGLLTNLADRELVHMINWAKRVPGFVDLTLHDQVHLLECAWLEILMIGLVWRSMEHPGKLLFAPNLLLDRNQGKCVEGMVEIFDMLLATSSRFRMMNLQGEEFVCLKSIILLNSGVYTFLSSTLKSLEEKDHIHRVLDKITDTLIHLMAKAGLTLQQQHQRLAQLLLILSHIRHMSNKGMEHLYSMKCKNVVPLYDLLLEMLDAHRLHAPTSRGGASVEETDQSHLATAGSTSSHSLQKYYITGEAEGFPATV
How it was run: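 Antagonist mode: compounds in DMSO are pinned onto VM7Luc4E2 reporter cells, 0.1 nM final 17beta-estradiol is added, and after 22 h at 37C luciferase luminescence is measured with ONE-Glo.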

[3] = qHTS assay to identify small molecule HDAC inhibitors (AID 1259364); further: potency means the concentration at half of the fitted maximal effect;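 further: wild-type HCT-116 cells with endogenous class I/II HDAC activity; nearly all actives have a fitted effect of over 45% in size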
How it was run: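 Cells (HCT-116, wild type) are seeded at 1,500 per well, incubated overnight, treated with compound in DMSO for 2 hr, then developed with HDAC-Glo I/II reagent for 30 min at room temperature.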

[4] = qHTS assay to identify small molecule agonists of the sonic hedgehog signaling (Shh) pathway (AID 1259368; calls by dose curve; further: series mostly up to about 92 µM; nearly all actives have a fitted effect of over 15% in size)
How it was run: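 Cells of a mouse NIH/3T3 clone stably expressing luciferase under the Gli1 transcriptional response element are exposed to test chemicals for 24 hr at 37 C. Pathway activation is detected as a rise in luminescence.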

[5] = qHTS assay to identify small molecule antagonists of the sonic hedgehog signaling (Shh) pathway (AID 1259369; calls by dose curve; further: nearly all actives have a fitted effect of over 45% in size; further: potency means the concentration at half of the fitted maximal effect)
How it was run: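 Cells are plated and held 4hr at 37 C, compounds (DMSO) are pinned in, conditioned medium is added to stimulate the pathway, and after 24hr luciferase reagent is added for 30min before luminescence is read.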

[6] = biological target: Estrogen receptor beta (Homo sapiens) (UniProt Q92731); experiment: qHTS assay to identify small molecule agonists of the estrogen receptor beta (ER-beta) signaling pathway (AID 1259377; active means well fitted activation curve with a large enough effect in the signal ratio in the repeat runs, not every such curve was filed as active; the % refers to the signal ratio)
Chain of Estrogen receptor beta (Homo sapiens) (Q92731 whole entry, looked up): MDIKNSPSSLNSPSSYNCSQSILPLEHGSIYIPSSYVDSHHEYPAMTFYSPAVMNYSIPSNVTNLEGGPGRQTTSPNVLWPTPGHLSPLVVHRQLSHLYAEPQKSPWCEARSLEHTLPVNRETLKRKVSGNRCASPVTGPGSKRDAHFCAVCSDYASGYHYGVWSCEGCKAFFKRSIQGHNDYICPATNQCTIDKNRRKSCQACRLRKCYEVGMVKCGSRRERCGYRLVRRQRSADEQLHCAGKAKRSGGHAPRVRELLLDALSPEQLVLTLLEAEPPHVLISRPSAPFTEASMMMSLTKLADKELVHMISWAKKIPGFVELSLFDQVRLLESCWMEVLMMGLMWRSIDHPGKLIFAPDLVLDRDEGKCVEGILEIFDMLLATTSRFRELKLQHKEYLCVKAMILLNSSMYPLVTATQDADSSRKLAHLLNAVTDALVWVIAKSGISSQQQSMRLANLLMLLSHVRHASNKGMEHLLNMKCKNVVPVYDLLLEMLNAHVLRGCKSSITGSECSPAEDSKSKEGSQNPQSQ
How it was run: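 ER-beta-UAS-bla HEK293T (GripTite) cells carrying a UAS-driven beta-lactamase reporter, in medium with 2% charcoal-stripped FBS, were exposed to compounds for 16 hr at 37C; LiveBLAzer B/G FRET substrate was then added and fluorescence read after 2 hours at room temperature.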

[7] = qHTS assay to identify small molecule agonists of the androgen receptor (AR) signaling pathway in the presence of an antagonist - cell viability counter screen (AID 1259379);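 further: MDA-kb2 human breast cancer cells carrying an MMTV luciferase reporter; series mostly up to about 92 µM; nearly all actives have a fitted effect of over 25% in size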
How it was run: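 Cytotoxicity is assessed by CellTiter-Fluor in MDA-kb2 cells carrying an MMTV-driven luciferase reporter. Cells receive 3.0uM nilutamide plus compounds at 15 concentrations and incubate 16 hr at 37C without CO2 before fluorescence reading.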

[8] = qHTS assay to identify small molecule agonists of the estrogen receptor beta (ER-beta) signaling pathway - cell viability counter screen (AID 1259380); further: nearly all actives have a fitted effect of over 30% in size; further: potency means the concentration at half of the fitted maximal effect
How it was run: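 Cytotoxicity is measured in parallel with the reporter screen: after 16 hr compound exposure at 37C and a 2 hr LiveBLAzer step, CellTiter-Glo is added to the same ER-beta-UAS-bla HEK293T wells and luminescence read after 30 min.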

[9] = qHTS assay to identify small molecule antagonists of the estrogen receptor beta (ER-beta) signaling pathway - cell viability counter screen (AID 1259382); further: nearly all actives have a fitted effect of over 55% in size; further: potency means the concentration at half of the fitted maximal effect
How it was run: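 Cytotoxicity counter screen multiplexed with the beta-lactamase antagonist assay: GripTite HEK293T ER-beta-bla cells were treated 16 hr with test chemicals in the presence of 1nM 17-beta-estradiol, and viability was measured by CellTiter-Glo.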

[10] = biological target: Estrogen receptor (Homo sapiens) (UniProt P03372); experiment: qHTS assay to identify small molecule agonists of the estrogen receptor alpha (ER-alpha) signaling pathway in the presence of an antagonist (AID 1259383; calls by dose curve; further: top concentration of the series differs between compounds; nearly all actives have a fitted effect of over 15% in size)
How it was run: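 Agonist-mode confirmation in the presence of the ER antagonist ICI-182,780 at 10.0nM final. Breast-derived VM7Luc4E2 reporter cells were exposed to compounds for 22hr, and ERE-driven luciferase was quantified by luminescence.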

[11] = qHTS assay to identify small molecule agonists or antagonists of the thyroid stimulating hormone receptor (TSHR) signaling pathway - wild type cell line counter screen (AID 1259384; calls by dose curve)
How it was run: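 Wild-type HEK293 cells were plated 18 h at 37 C/5% CO2, pin-dosed with compound plus Ro20-1724 medium, held 30 min at room temperature, then given cAMP-d2 and anti-cAMP-cryptate; fluorescence was read after 1 h. Fifteen concentrations, triplicate.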

[12] = biological target: Thyrotropin receptor (Homo sapiens) (UniProt P16473); experiment: qHTS assay to identify small molecule antagonists of the thyroid stimulating hormone receptor (TSHR) signaling pathway (AID 1259385; calls by dose curve; further: nearly all actives have a fitted effect of over 20% in size)
Chain of Thyrotropin receptor (Homo sapiens) (P16473 whole entry, looked up): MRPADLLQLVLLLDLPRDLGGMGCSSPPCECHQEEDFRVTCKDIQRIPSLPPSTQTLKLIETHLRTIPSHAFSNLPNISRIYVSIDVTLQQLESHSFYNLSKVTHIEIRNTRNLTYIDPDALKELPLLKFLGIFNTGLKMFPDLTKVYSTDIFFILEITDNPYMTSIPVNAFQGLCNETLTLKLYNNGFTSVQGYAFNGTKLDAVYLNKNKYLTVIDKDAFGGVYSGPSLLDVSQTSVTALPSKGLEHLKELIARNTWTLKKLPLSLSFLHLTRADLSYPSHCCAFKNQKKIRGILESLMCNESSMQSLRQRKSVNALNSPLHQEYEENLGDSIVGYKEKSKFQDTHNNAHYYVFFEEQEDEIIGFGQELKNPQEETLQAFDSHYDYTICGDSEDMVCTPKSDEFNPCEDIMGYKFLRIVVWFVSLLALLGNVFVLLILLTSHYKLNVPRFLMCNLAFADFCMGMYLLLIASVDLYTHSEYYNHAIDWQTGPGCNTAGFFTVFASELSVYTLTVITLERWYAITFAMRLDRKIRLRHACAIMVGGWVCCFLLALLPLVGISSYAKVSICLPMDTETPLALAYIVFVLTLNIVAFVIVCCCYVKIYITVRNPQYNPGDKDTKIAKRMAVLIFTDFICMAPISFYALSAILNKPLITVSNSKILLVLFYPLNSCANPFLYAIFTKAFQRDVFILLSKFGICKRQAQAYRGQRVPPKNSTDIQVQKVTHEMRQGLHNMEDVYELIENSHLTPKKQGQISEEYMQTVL
How it was run: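 TSHR-HEK293 cells were plated and held 18 h at 37C/5% CO2, then given compound plus Ro20-1724 and stimulated with TSH at 1.5 ng/mL final. After 30 min at room temperature, cAMP was detected with cAMP-d2/anti-cAMP-cryptate (1 h) by fluorescence.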

[13] = qHTS assay to identify small molecule agonists of the estrogen receptor alpha (ER-alpha) signaling pathway in the presence of an antagonist - cell viability counter screen (AID 1259386);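 further: series mostly up to about 92 µM; cells exposed to compounds for 22 h at 37 °C before the viability read; nearly all actives have a fitted effect of over 30% in size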
How it was run: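 Cytotoxicity was measured in parallel with the ERE-luciferase agonist screen, in the same wells. The cells were VM7Luc4E2, which endogenously express ER-alpha, and treatment was with compounds plus 10.0nM ICI-182,780 for 22hr.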

[14] = qHTS assay to identify small molecule HDAC inhibitors - cell viability counter screen (AID 1259365); further: series mostly up to about 92 µM; nearly all actives have a fitted effect of over 50% in size
How it was run: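 Wild-type HCT-116 cells were seeded at 1,500 per well, incubated overnight at 37 C, then exposed to compounds in DMSO for 2hr. Viability was read by CellTiter-Glo luminescence after 30min at room temperature.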

[15] = qHTS assay to identify small molecule agonists of the sonic hedgehog signaling (Shh) pathway - cell viability counter screen (AID 1259366); further: nearly all actives have a fitted effect of over 50% in size
How it was run: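 NIH/3T3-derived 3T3 Gli1-Luc cells (stable Gli1-responsive firefly luciferase reporter) were seeded, rested 4 hr at 37 C/5% CO2, then exposed to compounds in DMSO for 24 hr; viability was read by CellTiter-Fluor fluorescence in the same wells.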

[16] = qHTS assay to identify small molecule antagonists of the sonic hedgehog signaling (Shh) pathway - cell viability counter screen (AID 1259367); further: nearly all actives have a fitted effect of over 55% in size
How it was run: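 Conditioned medium drove Shh signaling in 3T3 Gli1-Luc cells exposed to compounds at 37C and 5% CO2. Viability was determined from CellTiter-Fluor fluorescence, with reagent incubated 1 hr after 23 hr of treatment.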

[17] = biological target: Estrogen receptor beta (Homo sapiens) (UniProt Q92731); experiment: qHTS assay to identify small molecule antagonists of the estrogen receptor beta (ER-beta) signaling pathway (AID 1259378; active means well fitted inhibition curve with a large enough effect in the signal ratio in the repeat runs, not every such curve was filed as active; the % refers to the signal ratio)
How it was run: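 ER-beta-UAS-bla HEK293T (GripTite) cells in 2% charcoal-stripped FBS medium were preincubated 6 hr at 37C, dosed with compound, then stimulated with 1 nM E2 (final) for 16 hr; beta-lactamase reporter read by B/G FRET fluorescence after 2 hr substrate loading.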

[18] = biological target: Androgen receptor (Homo sapiens) (UniProt P10275); experiment: qHTS assay to identify small molecule agonists of the androgen receptor (AR) signaling pathway in the presence of an antagonist (AID 1259381; calls by dose curve; further: nearly all actives have a fitted effect of over 15% in size)
Chain of Androgen receptor (Homo sapiens) (P10275 whole entry, looked up): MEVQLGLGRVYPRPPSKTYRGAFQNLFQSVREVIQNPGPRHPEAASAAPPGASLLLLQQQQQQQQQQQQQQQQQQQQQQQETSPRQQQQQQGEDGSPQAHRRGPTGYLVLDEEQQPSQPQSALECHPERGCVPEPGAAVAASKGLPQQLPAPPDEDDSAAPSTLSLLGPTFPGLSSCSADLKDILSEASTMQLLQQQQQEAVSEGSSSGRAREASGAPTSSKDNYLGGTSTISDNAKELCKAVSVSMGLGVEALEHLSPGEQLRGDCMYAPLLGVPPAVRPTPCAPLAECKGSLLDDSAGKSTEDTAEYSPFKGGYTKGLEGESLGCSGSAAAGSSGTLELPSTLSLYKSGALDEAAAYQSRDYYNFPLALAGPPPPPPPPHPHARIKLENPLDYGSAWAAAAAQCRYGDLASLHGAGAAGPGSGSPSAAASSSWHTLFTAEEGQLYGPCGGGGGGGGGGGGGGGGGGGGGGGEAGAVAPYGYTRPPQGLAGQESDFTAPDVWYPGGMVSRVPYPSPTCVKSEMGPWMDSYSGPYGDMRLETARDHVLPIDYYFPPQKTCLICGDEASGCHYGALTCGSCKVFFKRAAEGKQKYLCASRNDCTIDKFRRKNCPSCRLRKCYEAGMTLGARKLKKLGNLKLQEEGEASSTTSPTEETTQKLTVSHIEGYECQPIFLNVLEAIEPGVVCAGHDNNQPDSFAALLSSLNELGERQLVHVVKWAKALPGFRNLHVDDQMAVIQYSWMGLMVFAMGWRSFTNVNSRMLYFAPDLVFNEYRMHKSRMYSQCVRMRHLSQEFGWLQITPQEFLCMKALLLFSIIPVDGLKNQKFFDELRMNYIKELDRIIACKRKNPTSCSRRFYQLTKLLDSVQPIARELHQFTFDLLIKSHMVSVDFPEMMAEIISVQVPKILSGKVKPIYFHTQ
How it was run: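 Agonist-mode confirmation screen: human MDA-kb2 cells stably expressing luciferase under an MMTV promoter bearing AR and GR response elements, co-treated with 3.0uM nilutamide (final). Luminescence measured after 16hr compound incubation.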

Compound	Potency [1]	Potency [2]	Potency [3]	Potency [4]	Potency [5]	Potency [6]	Potency [7]	Potency [8]	Potency [9]	Potency [10]	outcome [11]	Potency [12]	Potency [13]	Potency [14]	Potency [15]	Potency [16]	Potency [17]	Potency [18]
c1cc[c]([Bi]([c]2ccccc2)[c]2ccccc2)cc1	inactive	inactive	inactive	inactive	13.7 µM (active)	inactive	inactive	inactive	inactive	inactive	inactive	inactive	inactive					
C[Si](NC1CCCCC1)(NC1CCCCC1)NC1CCCCC1	inactive	inactive	inactive			inactive	inactive	27.3 µM (active)			inactive			inactive	inactive	inactive		
O=S1OCCO1	inactive	inactive	inactive	inactive		inactive	inactive	inactive	inactive		inactive	inactive	inactive	inactive	inactive	inactive		
O=C(Nc1ccccc1)Nc1ccccc1	inactive	inactive	1.54 µM (active)	inactive		inactive	inactive		inactive				inactive	inactive	inactive	inactive	inactive	
Nc1ccc(S(=O)(=O)O)c(N)c1	inactive	inactive	inactive		inactive		inactive	inactive	inactive	inactive	inactive	inactive	inactive	inactive	inactive	inactive		
CCCCOC(=O)CCS	inactive	27.3 µM (active)	inactive		inactive	inactive	inactive	inactive			inactive	inactive	inactive	inactive	inactive	inactive	inactive	
CCCCC(=O)O[C@]1(C(=O)CO)[C@@H](C)C[C@H]2[C@@H]3CCC4=CC(=O)C=C[C@]4(C)[C@@]3(F)[C@@H](O)C[C@@]21C	inactive	inactive	inactive				inactive	15.4 µM (active)		inactive	inactive			inactive	inactive	inactive		
CC(C)CCCCCCOC(=O)CCCCC(=O)OCCCCCCC(C)C	inactive	inactive	inactive		inactive		inactive	inactive	inactive	inactive	inactive		inactive	inactive	inactive	inactive		
CC(N)CN (configuration not stated)	inactive	inactive	inactive		inactive		inactive	inactive	inactive		inactive	inactive	inactive		inactive	inactive		
CCC(C)(O)CCC=C(C)C (configuration not stated)	inactive	inactive	inactive	inactive			inactive	inactive	inactive	inactive	inactive	inactive	inactive	inactive	inactive	inactive		
CO[Si](C)(OC)OC	inactive	inactive	inactive			inactive	inactive	inactive		inactive	inactive		inactive		inactive	inactive		
OC/C(Br)=C(\Br)CO	inactive	inactive	inactive	inactive		inactive	inactive	inactive	inactive	inactive	inactive		inactive		inactive	inactive	inactive	
CSc1ccc(Oc2ccc(S(N)(=O)=O)cc2CN(C)C)cc1C	inactive	68.6 µM (active)	inactive			inactive	inactive	38.6 µM (active)	27.3 µM (active)	inactive	inactive		inactive	inactive		inactive		inactive
O=C(O)c1cccc(O)c1	inactive	inactive	inactive	inactive	inactive	inactive	inactive	inactive	inactive		inactive	inactive			inactive	inactive		
NC(=O)N(O)[C@@H]1C=C[C@H](Oc2cccc(Oc3ccc(F)cc3)c2)C1	inactive		inactive	inactive		inactive		inactive			inactive	inactive		inactive	inactive	inactive		
